A1 inh = inhibitors of A1 | AID 2241 | 21,000 tested, 0.51% active | caspase activation, % (test concentration not listed) | MEF A1-2A-BIM cells, caspase-Glo luminescence, 3 h; percent of clofoctol signal, DMSO as zero;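 active = most replicate scores above 10, or exactly half above 10 with mean activity above 10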;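 note: effector caspase 3 and 7 activity cleaving a DEVD luciferin substrate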
BJeLR viab HTS = lowers viability of BJeLR cells; 30,000 tested, 0.64% active; BJeLR fibroblasts viability, CellTiterGlo ATP luminescence, 48 h; HRASV12, hTERT and SV40 LT/ST transformed; AID 2275; viability loss activity score, % (no concentration beside the values); in the data active = viability loss activity score above about 50%;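 note: higher score means fewer live cells and less ATP luminescence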
Of the large screens only hits and unclear results are named; the others gave an inactive call. This is a sample that favours compounds with a hit; in the whole collection about 0.89% have one here.

c1cncc(C2=NCCC2)c1	none
CCOC(=O)C1=C(C)OC(N)=C(C(=O)OCC)C12C(=O)Nc1ccccc12 (configuration not stated)	none
C=C1[C@@H](C)[C@H]2[C@H](Cc3ccccc3)NC(=O)[C@]23[C@H](OC(C)=O)C=C[C@](C)(O)C(=O)[C@@H](C)C/C=C/[C@H]3[C@@H]1O	A1 inh 16
CC1=CC2/C=C(\C)CCC(O)C(O)/C=C/C(=O)C23C(=O)NC(CC(C)C)C3C1C (configuration not stated)	A1 inh 77, BJeLR viab HTS 96
CC12CC[C@H]3C(CCC4(O)CC(O)CCC34O)C1(O)CCC2C1=CC(=O)OC1 (some centres not stated)	none
CN1CC[C@@H]2CN3CCc4cccc(c43)[C@@H]2C1	none
COc1ccc2c(c1)[C@]13CCCC[C@@H]1[C@H](C2)N(C)CC3	none
CN1C[C@@H](NS(=O)(=O)N(C)C)C[C@@H]2c3cccc4c3c(cn4C)C[C@H]21	none
O=C1NC(=O)C(=Cc2cn(Cc3ccccc3)c3ccccc23)C(=O)N1	A1 inh 33
C[C@]12CC[C@H]3[C@@H](CC[C@]4(O)C[C@@H](O)CC[C@]34C=O)[C@@]1(O)CC[C@@H]2C1=CC(=O)OC1	BJeLR viab HTS 82
C[C@@H]1O[C@@H](O[C@H]2[C@H](O)[C@@H](O)[C@H](O[C@@H]3C=C4CC[C@@H]5C(CC[C@]6(C)[C@@H](c7ccc(=O)oc7)CC[C@]56O)[C@@]4(C)CC3)O[C@@H]2CO)[C@H](O)[C@H](O)[C@H]1O (some centres not stated)	BJeLR viab HTS 125
CC[C@]12C=CCN3CC[C@@]4(c5ccc(OC)cc5N(C)[C@H]4[C@@](O)(C(=O)OC)[C@@H]1OC(C)=O)[C@@H]32	none
CCC1C2CC[N+]3([O-])CCC4(C(=C2C(=O)OC)Nc2c(OC)cccc24)C13 (configuration not stated)	none
Cc1ccc(-c2nc(Cn3cc(C=C4C(=O)N(C)C(=O)N(C)C4=O)c4ccccc43)no2)cc1	none (no result: A1 inh)
S=C(Nc1ccccc1)N1CCCCC1c1cccnc1 (configuration not stated)	none

Bioassay records (PubChem BioAssay)
